Measurements from PubChem BioAssay AID602261 (Sanford-Burnham Center for Chemical Genomics, 2012).
Screen size: about 360,000 compounds; about 2,400 (0.67%) were called active.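 How the source made its calls: active means compounds whose normalised, plate-corrected inhibition of enzyme fluorescence in the single-dose primary screen is 50% or more; inactive means the rest.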 This excerpt belongs to a sample that is enriched for actives.

Molecular target: Fatty acid synthase (Homo sapiens) (UniProt P49327)
Experiment: inhibition of human FAS-TE enzyme activity – biochemical, fluorescence intensity, uHTS, primary screen (AID 602261);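 further: 0% = DMSO with enzyme and 100% = substrate without enzyme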
Conditions: recombinant FAS-TE, OMFH fluorogenic substrate, fluorescence endpoint; at 15 µM; hits give high values

Sequence of Fatty acid synthase (Homo sapiens) (P49327 whole entry, looked up): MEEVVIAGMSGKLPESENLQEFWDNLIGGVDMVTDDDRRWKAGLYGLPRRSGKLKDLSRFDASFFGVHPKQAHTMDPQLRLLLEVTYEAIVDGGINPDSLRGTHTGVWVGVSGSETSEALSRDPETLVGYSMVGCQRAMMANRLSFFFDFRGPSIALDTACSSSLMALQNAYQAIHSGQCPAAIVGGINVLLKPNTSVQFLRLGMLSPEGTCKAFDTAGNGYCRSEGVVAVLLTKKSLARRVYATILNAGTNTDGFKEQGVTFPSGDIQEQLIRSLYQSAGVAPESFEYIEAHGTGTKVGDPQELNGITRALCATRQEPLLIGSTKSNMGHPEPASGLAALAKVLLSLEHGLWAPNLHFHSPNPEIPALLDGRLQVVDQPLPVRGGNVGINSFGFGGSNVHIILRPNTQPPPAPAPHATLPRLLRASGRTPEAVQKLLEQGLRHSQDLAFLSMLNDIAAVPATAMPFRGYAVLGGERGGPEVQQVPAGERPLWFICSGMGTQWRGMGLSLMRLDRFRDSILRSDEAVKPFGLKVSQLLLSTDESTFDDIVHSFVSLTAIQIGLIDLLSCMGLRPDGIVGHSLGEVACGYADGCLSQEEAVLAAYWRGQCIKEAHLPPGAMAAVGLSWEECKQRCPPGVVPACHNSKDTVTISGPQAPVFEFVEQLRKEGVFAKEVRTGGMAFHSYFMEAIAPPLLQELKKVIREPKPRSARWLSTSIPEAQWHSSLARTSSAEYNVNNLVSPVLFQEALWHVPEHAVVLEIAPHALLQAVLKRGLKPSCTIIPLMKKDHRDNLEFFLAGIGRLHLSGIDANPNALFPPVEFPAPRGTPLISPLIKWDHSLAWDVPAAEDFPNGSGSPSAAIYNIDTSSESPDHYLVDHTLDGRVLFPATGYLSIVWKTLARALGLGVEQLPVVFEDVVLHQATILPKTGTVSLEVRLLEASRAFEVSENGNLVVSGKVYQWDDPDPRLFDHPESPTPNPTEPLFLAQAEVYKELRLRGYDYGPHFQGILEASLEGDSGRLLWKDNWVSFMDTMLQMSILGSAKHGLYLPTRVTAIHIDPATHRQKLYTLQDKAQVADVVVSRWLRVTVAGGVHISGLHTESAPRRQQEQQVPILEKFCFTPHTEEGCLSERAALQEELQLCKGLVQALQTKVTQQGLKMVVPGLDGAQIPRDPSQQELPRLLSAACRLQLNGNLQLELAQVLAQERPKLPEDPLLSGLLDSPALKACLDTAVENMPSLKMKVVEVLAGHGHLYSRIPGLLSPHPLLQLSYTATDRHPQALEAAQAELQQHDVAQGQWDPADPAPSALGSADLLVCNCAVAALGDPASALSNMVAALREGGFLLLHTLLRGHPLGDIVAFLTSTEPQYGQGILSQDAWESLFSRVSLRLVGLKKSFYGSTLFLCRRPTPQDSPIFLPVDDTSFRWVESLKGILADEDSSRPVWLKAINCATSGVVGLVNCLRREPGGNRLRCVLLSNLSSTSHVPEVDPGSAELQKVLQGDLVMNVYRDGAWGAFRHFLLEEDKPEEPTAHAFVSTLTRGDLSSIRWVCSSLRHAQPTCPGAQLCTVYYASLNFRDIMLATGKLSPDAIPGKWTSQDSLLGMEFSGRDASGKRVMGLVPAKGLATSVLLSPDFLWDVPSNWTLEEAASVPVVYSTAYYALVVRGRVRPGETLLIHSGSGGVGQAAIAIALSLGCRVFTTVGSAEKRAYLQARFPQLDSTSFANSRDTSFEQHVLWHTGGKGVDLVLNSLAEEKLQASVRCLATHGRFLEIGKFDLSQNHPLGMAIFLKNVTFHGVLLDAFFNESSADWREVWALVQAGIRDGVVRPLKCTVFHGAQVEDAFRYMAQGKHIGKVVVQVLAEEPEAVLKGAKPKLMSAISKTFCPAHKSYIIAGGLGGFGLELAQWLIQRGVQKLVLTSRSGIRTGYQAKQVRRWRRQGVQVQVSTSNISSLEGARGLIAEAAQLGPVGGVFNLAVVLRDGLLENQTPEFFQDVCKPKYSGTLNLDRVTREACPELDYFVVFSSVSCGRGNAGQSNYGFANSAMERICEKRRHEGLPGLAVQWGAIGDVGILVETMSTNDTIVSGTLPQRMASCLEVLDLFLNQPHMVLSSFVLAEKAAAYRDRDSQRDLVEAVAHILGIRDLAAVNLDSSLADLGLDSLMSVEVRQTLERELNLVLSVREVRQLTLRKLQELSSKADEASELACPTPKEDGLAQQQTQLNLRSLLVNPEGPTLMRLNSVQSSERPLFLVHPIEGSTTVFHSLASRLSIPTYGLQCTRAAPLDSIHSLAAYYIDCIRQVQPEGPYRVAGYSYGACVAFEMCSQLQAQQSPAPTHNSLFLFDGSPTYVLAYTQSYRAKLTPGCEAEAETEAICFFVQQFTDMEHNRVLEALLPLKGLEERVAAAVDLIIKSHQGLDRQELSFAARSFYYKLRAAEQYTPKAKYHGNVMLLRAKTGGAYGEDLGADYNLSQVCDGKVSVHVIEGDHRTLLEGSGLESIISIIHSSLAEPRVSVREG

| Compound | inhibition |
| --- | --- |
| Cc1ccc(N2C(=O)S/C(=C/c3cn(C)c4ccccc34)C2=O)cc1 | 28.7% (inactive) |
| Cc1cccc([C@@H]2[C@@H]3C(=O)N(C)C(=O)[C@@H]3[C@@H]3C(=O)Nc4ccccc4C(=O)N23)c1 | -6.8% (inactive) |
| COc1ccc(CNC(=O)CN2CCC(n3nnc4cc(F)ccc43)CC2)cc1 | 1.6% (inactive) |
| Cc1cc2c(cc1C)N(C(=O)CN1C(=O)c3ccccc3C1=O)C(C)(C)c1ssc(=S)c1-2 | 43.2% (inactive) |
| COc1ccc(CNC(=O)C2CC(c3ccc(C(F)(F)F)cc3)=NO2)cc1 (configuration not stated) | -1.7% (inactive) |
| O=C(O)c1ccccc1N=N/C(=N/Nc1cc(S(=O)(=O)O)ccc1O)c1ccccc1 | 3.7% (inactive) |
| Cc1noc(C)c1NC(=O)Nc1ccc2c(c1)C(=O)N([C@H](C)CO)C[C@H](C)[C@@H](CN(C)C(=O)Nc1ccccc1)O2 | -5.3% (inactive) |
| Cc1ccc(C)c(Cn2cnc3c(oc4ccccc43)c2=O)c1 | 16.6% (inactive) |
| C/C(=N\Nc1nc(N2CCOCC2)nc(N2CCOCC2)n1)c1ccc([N+](=O)[O-])cc1 | 57.8% (active) |
| CC(NS(=O)(=O)c1ccc(Cl)cc1)C(=O)Nc1ccc2c(c1)OCCO2 (configuration not stated) | -2.1% (inactive) |
| COc1ccc(C2CC(=O)n3c(nc4ccccc43)S2)cc1OC (configuration not stated) | -161% (inactive) |
| Cc1cccc(CS(=O)(=O)c2ncc(Cl)c(C(=O)Nc3ccc(F)cc3)n2)c1 | 56.5% (active) |
| COc1ccc(S(=O)(=O)N(CCCN2CCCC2=O)Cc2cc3c(C)ccc(C)c3[nH]c2=O)cc1 | -3% (inactive) |
| Oc1c(Cl)cc(Cl)c(Cl)c1Cc1c(O)c(Cl)cc(Cl)c1Cl | 83.7% (active) |
| CCc1ccccc1OCC(=O)Nc1nnc(C2CC2)s1 | -9.2% (inactive) |
| COc1ccc(CN(C(=O)CSc2nnc(-c3ccc(OC)c(OC)c3)o2)c2ccc(F)cc2)cc1 | 45.7% (inactive) |
| CCCCOc1ccc(C(=O)N/C(=C/C=C/c2ccccc2)C(=O)N2CCOCC2)cc1 | 4.3% (inactive) |
| O=C(Nc1nnc(SCc2ccccc2Cl)s1)c1cccc([N+](=O)[O-])c1 | 58.6% (active) |
| CCOC(=O)C1=CN(Cc2ccc(Br)cc2)S(=O)(=O)NC1C (configuration not stated) | 9.4% (inactive) |
| Nc1ccc(SCCN2C(=O)c3ccccc3C2=O)cc1 | -1.7% (inactive) |
| O=C(Cc1ccc(Cl)c(Cl)c1)Nc1ccc(SC(F)F)cc1 | 66.1% (active) |

| Compound | inhibition |
| --- | --- |
| O=C(c1ccc(Oc2ccc(Cl)cc2)c([N+](=O)[O-])c1)N1CCCC1 | -19.7% (inactive) |
| O=S(=O)(Nc1cccc(-n2cnnn2)c1)c1cnc(Cl)c(Cl)c1 | 56.8% (active) |
| Cc1sc2nc(-c3ccccc3F)oc(=O)c2c1C | 54.7% (active) |
| CCOC1=C2CN(S(=O)(=O)c3ccc(C)cc3)[C@H](c3cccs3)C[C@H]2[C@H]2C(=O)N(c3ccccc3)C(=O)[C@H]2C1 | 58% (active) |
| O=C1c2cccc(OCC(=O)N3N=C(c4cccs4)CC3c3ccc(F)cc3)c2CCN1Cc1ccccc1 (configuration not stated) | 30.6% (inactive) |
| COc1ccc(S(=O)(=O)N2CCCCC2)cc1NC(=O)c1cc([N+](=O)[O-])ccc1N1CCOCC1 | 86.5% (active) |
| COc1cc(C(=O)OC2CCOC2=O)c([N+](=O)[O-])cc1OC (configuration not stated) | -3.6% (inactive) |
| O=C1c2ccccc2S(=O)(=O)c2cc(N3CCN(c4ccccn4)CC3)ccc21 | 12.8% (inactive) |
| O=C(NCCNc1ccc([N+](=O)[O-])cc1)c1cccc2c(Br)cccc12 | 37.6% (inactive) |
| COc1ccc(-c2cc(=O)oc3cc(OCC(=O)N(C)C4CCS(=O)(=O)C4)ccc23)cc1 (configuration not stated) | -3.1% (inactive) |
| Cc1ccc(S(=O)(=O)/N=C(/Nc2ccc3[nH]c(=O)[nH]c3c2)c2ccccc2)cc1 | -11.9% (inactive) |
| Brc1ccccc1/C=N/Nc1nc2ccccc2o1 | -4.3% (inactive) |
| CC(C)C[C@H](NC(=O)NCCc1ccc(Cl)cc1)C(=O)O | -6.2% (inactive) |
| O=C(CCNS(=O)(=O)c1cccs1)N1CCN(c2ccc(F)cc2)CC1 | -4.4% (inactive) |
| O=C1[C@H]2[C@@H](c3ccc(Cl)cc3)N3C(=O)N(c4cccc(F)c4)C(=O)[C@@]3(Cc3ccccc3)[C@H]2C(=O)N1C1CCCCC1 | 92.2% (active) |
| CC1CCCCC1NC(=O)C1CCCN1S(=O)(=O)c1cccc2nsnc12 (configuration not stated) | -4.8% (inactive) |
| CCNC(=O)NNC(=O)C1CC(c2cccs2)=NO1 (configuration not stated) | -1.4% (inactive) |
| CCOCCOC(=O)C1=C(C)NC(=O)NC1c1ccc2c(c1)OCO2 (configuration not stated) | -6.1% (inactive) |
| C#CCN(C[C@H]1[C@H](OC(=O)NC2CCCC2)[C@H](OC(=O)NC2CCCC2)C[C@H]2C(=O)N(c3ccccc3)C(=O)[C@@H]12)S(=O)(=O)c1ccc(C)cc1 | 69.1% (active) |
| Cc1cc(C)c2c(=O)n3c(nc2c1)C(CC(C)C)NC(=O)c1cc2ccccc2cc1-3 (configuration not stated) | 2.3% (inactive) |
| COc1ccc(CCCNC(=O)C2Cc3c(-c4cccc(C(N)=O)c4)ccnc3O2)cc1 (configuration not stated) | 1.7% (inactive) |

| Compound | inhibition |
| --- | --- |
| O=C(NC1CCCCC1)C1CC(=O)N(CCc2ccccc2)C1 (configuration not stated) | -6.1% (inactive) |
| CC(/C=C/c1ccccc1)=N\NC(=O)C1CC1(C)c1ccccc1 (configuration not stated) | 20% (inactive) |
| CCOC(=O)N1CCN(Cc2nc3ccc([N+](=O)[O-])cc3c(=O)n2-c2cccc(OC)c2)CC1 | 72.4% (active) |
| CC(C)C[C@@H]1Cc2[nH][nH]c(=O)c2[C@H](CCc2ccccc2)O1 | -59.6% (inactive) |
| Cc1nc2ccccc2nc(=O)c1NNc1ccc([N+](=O)[O-])cc1 | -7.2% (inactive) |
| Cc1ccccc1-n1nnnc1SCCCC(=O)c1ccc(F)cc1 | 19.4% (inactive) |
| Cc1ccc(C2C(C#N)C(C#N)N3CCCN23)cc1 (configuration not stated) | -18.8% (inactive) |
| Cc1cccc(-n2c(SCC(=O)Nc3cccc(S(=O)(=O)NC4=NCCCCC4)c3)nc3ccccc3c2=O)c1C | 71.3% (active) |
| O=C(Nc1cccc(-n2cnnn2)c1)c1cccnc1 | -7.9% (inactive) |
| COc1ccc(C(=O)N(C)CC(O)c2ccccc2)cc1OC1CCN(C(C)=O)CC1 (configuration not stated) | 0.7% (inactive) |
| Cc1ccc(S(=O)(=O)NCC(=O)N(CC(=O)NCC2CCCO2)c2cccc(F)c2)cc1 (configuration not stated) | -4.4% (inactive) |
| CCCCc1nc2cc(C(=O)NCCc3cnn(C)c3)ccc2o1 | -2.8% (inactive) |
| CCOc1ccc(Br)cc1S(=O)(=O)Nc1cccc(S(=O)(=O)N(CC)CC)c1 | 22.7% (inactive) |
| COc1cccc(NC(=S)N(Cc2ccc(C)cc2)Cc2ccccn2)c1 | 5.4% (inactive) |
| O=C(Nc1ccccc1Cl)c1ccccc1S(=O)(=O)c1ccccc1[N+](=O)[O-] | 6.3% (inactive) |
| CCn1c(SCC(=O)Nc2cccc(F)c2)nnc1-c1cc2cc(Br)ccc2o1 | -5.5% (inactive) |
| Cc1noc(C)c1S(=O)(=O)N(C)C[C@H]1OCCCC[C@@H](C)Oc2ccc(NC(=O)CCCN(C)C)cc2C(=O)N([C@H](C)CO)C[C@@H]1C | -10.2% (inactive) |
| C/C(=N/NC(=O)CC(=O)N/N=C(\C)c1ccc([N+](=O)[O-])cc1)c1ccc([N+](=O)[O-])cc1 | 36% (inactive) |
| CCc1cc(CNC(=O)CC2C(=O)NCCN2Cc2ccccc2C(F)(F)F)on1 (configuration not stated) | -2.9% (inactive) |
| CCNc1c(NS(=O)(=O)c2ccc(C3CCCCC3)cc2)c(=O)oc2ccccc12 | 5.3% (inactive) |
| CC1(c2ccccc2Cl)NC(=O)N(CC(=O)NC(=O)NCc2ccco2)C1=O (configuration not stated) | -2.3% (inactive) |

| Compound | inhibition |
| --- | --- |
| O=C(Nc1ccc(S(=O)(=O)N2CCOCC2)cc1)C1CCN(S(=O)(=O)c2ccc(Cl)cc2)CC1 | 28.3% (inactive) |
| N#CCC(=O)N/N=C/c1ccc(SCC(=O)Nc2ccccc2)o1 | -2.5% (inactive) |
| COc1ccc(-c2csc3nc(-c4ccccc4F)oc(=O)c23)cc1OC | 65.3% (active) |
| O=C(c1ccc(Cl)c([N+](=O)[O-])c1)N1CCN(c2ccccc2)CC1 | 53.6% (active) |
| COc1cccc2c1CCC(NC(C)=O)C2=O (configuration not stated) | -7.2% (inactive) |
| CNC(=O)c1[nH]cnc1C(=O)N[C@@H](CC(C)C)C(=O)OC(C)(C)C | -5.3% (inactive) |
| Cc1ccc(NC(=O)N2CCSc3ccccc32)cc1 | 3.8% (inactive) |
| COc1ccc(N2CCN(S(=O)(=O)c3cc(Br)cnc3N)CC2)cc1 | -1.1% (inactive) |
| Cc1ccc(S/C(=N\S(=O)(=O)c2ccc(Cl)cc2)c2ccccc2)cc1 | 57.1% (active) |
| CNC[C@@H]1Oc2c(NS(C)(=O)=O)cccc2C(=O)N([C@@H](C)CO)C[C@H]1C | -11.2% (inactive) |
| Cc1ccc(S(=O)(=O)N(CC(O)CN2CCCCC2)c2cccc([N+](=O)[O-])c2)cc1 (configuration not stated) | 2.6% (inactive) |
| CCOc1ccc(Br)cc1S(=O)(=O)Nc1ccc(C(=O)OC(C)C(=O)N(C)c2ccccc2)cc1 (configuration not stated) | 53.8% (active) |
| O=C(NCCN1CCOC1=O)C1CCC(=O)N(CCc2ccc(Cl)cc2)C1 (configuration not stated) | 0.7% (inactive) |
| O=C(Cn1nnc2ccccc2c1=O)Nc1cc(C(F)(F)F)ccc1N1CCOCC1 | 5.9% (inactive) |
| CN(C)C(CNC(=O)Cc1ccc([N+](=O)[O-])cc1)c1ccccc1 (configuration not stated) | 3.9% (inactive) |
| COc1ccc(NC(=O)C2Cc3c(-c4ccc5c(c4)OCO5)ccnc3O2)cn1 (configuration not stated) | 1.3% (inactive) |
| COC(=O)c1sc2[nH]c(=S)n(N)c(=O)c2c1C | -6.3% (inactive) |
| COCCn1c(CN2CCC(Cc3ccccc3)CC2)nc2c1c(=O)n(C)c(=O)n2C | 53.4% (active) |
| Cc1cccc(NC(=O)C(C)N2C(=O)C3C4CC(C(Br)C4Br)C3C2=O)c1 (configuration not stated) | 20.5% (inactive) |
